# Experimental data as given in PubChem BioAssay (NCATS).
# Results filed as inconclusive are left out. Calls of active or inactive are those of the source. Calls come from the whole dose curve; as a rule, active = well fitted inhibition curve with a large enough effect; inconclusive = small, poorly fitted or top-dose-only effect; inactive = flat fitted curve, though single readings scatter.
# Molecular target: Phospholipid hydroperoxide glutathione peroxidase GPX4 (Homo sapiens) (UniProt P36969)
# Assay: Primary qHTS Assay for Inhibitors of Recombinant Selenoprotein Glutathione Peroxidase 4 (GPX4) (AID 1845192); note: nearly all actives have a fitted effect of over 65% in size
# Details: recombinant GPX4, GR-coupled NADPH fluorescence, 15 min; series mostly up to 50 µM; activity change, negative = inhibition: at the top concentration
# Method in brief: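 Steps: GPX4 plus compound, 30 min RT; add GR/GSH/NADPH master mix; start with cumene hydroperoxide; read 340/450 nm fluorescence at 0 and 15 min. Finals were 200 nM GPX4, 1 mM GSH, 0.5 mM CHP, 0.5 mM NADPH, 100 nM GR.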
# % is set by controls: 0 for no effect and ±100 for the full control effect.
# Chain of Phospholipid hydroperoxide glutathione peroxidase GPX4 (Homo sapiens) (P36969 whole entry, looked up): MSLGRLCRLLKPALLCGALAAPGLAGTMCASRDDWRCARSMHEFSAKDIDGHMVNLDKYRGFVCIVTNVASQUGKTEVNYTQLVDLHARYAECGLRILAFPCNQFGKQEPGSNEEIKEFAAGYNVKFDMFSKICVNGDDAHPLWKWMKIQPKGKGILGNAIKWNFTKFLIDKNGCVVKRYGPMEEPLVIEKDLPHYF
Structure (SMILES),"activity change, negative = inhibition",outcome
CCc1ccc2c(-c3cccc(Cl)c3)nc(=O)n(CC)c2n1,-20.8% (inactive),–
Nc1ncnc2c1ncn2C1CCCO1 (configuration not stated),–,inactive
CCN(CC)CCOC(=O)c1cc(Cl)c(N)cc1OC,-2.14% (inactive),–
c1ccc2c(c1)CC(N1CCN(c3cccc4c3OCCO4)CC1)C2,–,inactive
O=c1cc(O)cc(/C=C/c2ccc(O)c(O)c2)o1,–,inactive
c1ccc(C(NCCNC(c2ccccc2)c2ccccc2)c2ccccc2)cc1,–,inactive
CC[N+](CC)(CC)CC(=O)Nc1c(C)cccc1C,–,inactive
COc1ccc(NC(=O)c2ccc(-c3ccc(-c4noc(C)n4)cc3C)cc2)cc1N1CCN(C)CC1,–,inactive
C#CCn1c(=O)c2c(ncn2C)n(C)c1=O,-6.29% (inactive),–
CC(C)(C)NCC(O)COc1cccc2[nH]c(=O)[nH]c12 (configuration not stated),3.47% (inactive),–
NOCC(=O)O,4.09% (inactive),–
CNc1ncnc2c1ncn2[C@H]1C[C@H](OP(=O)(O)O)[C@@H](COP(=O)(O)O)O1,-1.52% (inactive),–
N[C@@H](Cc1ccc(F)cc1)C(=O)O,–,inactive
COc1ccc2c(c1)c(CC(=O)O)c(C)n2Cc1ccc(Cl)cc1,–,inactive
O=[N+]([O-])c1cccc2cn[nH]c12,–,inactive
COC(=O)C(C)(N)Cc1ccc(O)cc1 (configuration not stated),–,inactive
NC[C@@H]1O[C@H](c2ccccc2)Cc2c1ccc(O)c2O,0.21% (inactive),–
